Source: PubChem BioAssay (EPA / NIEHS)
The source made the active and inactive calls. How the source made its calls: active means hit-call score of the fitted dose curve at least 0.9, where 1 is the maximum; inactive means score below 0.9.

molecular target: Signal transducer and activator of transcription 3 (Homo sapiens) (UniProt P40763); test: ATG_STAT3_CIS: Attagene CIS-FACTORIAL HepG2 Assay for human Signal Transducer and Activator of Transcription 3 (STAT3) (AID 2282963); settings: HepG2, Attagene cis-factorial STAT3 reporter transcription; actives raise or lower the signal
Procedure: ATG_CIS is a cell-based, multiplexed-readout assay that uses HepG2, a human liver cell line, with measurements taken at 24 hours after chemical dosing in a 24-well plate.ATG_STAT3_CIS is one of 52 assay component(s) measured or calculated from the ATG_CIS assay. It is designed to make measurements of mRNA induction, a form of inducible reporter, as detected with fluorescence intensity signals by Reverse transcription polymerase chain reaction (RT-PCR) and Capillary electrophoresis technology.Data from the assay component ATG_STAT3_CIS was analyzed into 1 assay endpoint. This assay endpoint, ATG_STAT3_CIS, was analyzed with bidirectional fitting relative to DMSO as the negative control and baseline of activity. Using a type of inducible reporter, measures of mRNA for gain or loss-of-signal activity can be used to understand the reporter gene at the transcription factor-level as they relate to the gene STAT3. Furthermore, this assay endpoint can be referred to as a primary readout, because this assay has produced multiple assay endpoints where this one serves a reporter gene function. To generalize the intended target to other relatable targets, this assay endpoint is annotated to the dna binding intended target family, where the subfamily is stat protein.
Human liver HepG2 cells are transiently transfected with multiple reporter transcription units (MRTUs) in 6-well plates using FuGene 6 reagent (Roche; 3 ml FuGene/1 mg DNA). The MRTU constructs are regulated by a cis-regulating element (promoter). […] A major difference between the CIS and TRANS system is that in CIS activities of endogenous TFs are measured, whereas the TRANS assay evaluates changes in activities of exogenous, chimeric NR-Gal4 proteins. […] At the end of 24 hour incubation, total RNA was isolated using TriZol reagent (Invitrogen). The isolated RNA is then reverse-transcribed using oligo(dT) primer and Mo-MLV reverse transcriptase (Invitrogen) with DNAse I (Ambion) treatment for 30 min. The one-tenth of the produced cDNA was amplified by PCR using Taq DNA polymerase (Invitrogen) and two reporter sequence-specific primers. The PCR products were fluorescently labeled by primer extension with 6-arboxyfluorescein (6-FAM) 5'-labeled reporter sequence-specific primer (2 min at 95 C, 20 s at 68 C and 10 min at 72 C) and these products were digested with 5U of HpaI (New England Biolabs) for 2h at 37 C. The fragments were purified using Qiaquick PCR columns (Qiagen), analyzed on an ABI 3130xL genetic analyzer (Applied Biosystems) with peak positions identified by using a set of X-rhodamine (ROX)-labeled MapMarker1000 molecular weight standards (BioVentures). The raw capillary electrophoresis data was processed using Attagraph software (Attagene).

Sequence of Signal transducer and activator of transcription 3 (Homo sapiens) (P40763 whole entry, looked up): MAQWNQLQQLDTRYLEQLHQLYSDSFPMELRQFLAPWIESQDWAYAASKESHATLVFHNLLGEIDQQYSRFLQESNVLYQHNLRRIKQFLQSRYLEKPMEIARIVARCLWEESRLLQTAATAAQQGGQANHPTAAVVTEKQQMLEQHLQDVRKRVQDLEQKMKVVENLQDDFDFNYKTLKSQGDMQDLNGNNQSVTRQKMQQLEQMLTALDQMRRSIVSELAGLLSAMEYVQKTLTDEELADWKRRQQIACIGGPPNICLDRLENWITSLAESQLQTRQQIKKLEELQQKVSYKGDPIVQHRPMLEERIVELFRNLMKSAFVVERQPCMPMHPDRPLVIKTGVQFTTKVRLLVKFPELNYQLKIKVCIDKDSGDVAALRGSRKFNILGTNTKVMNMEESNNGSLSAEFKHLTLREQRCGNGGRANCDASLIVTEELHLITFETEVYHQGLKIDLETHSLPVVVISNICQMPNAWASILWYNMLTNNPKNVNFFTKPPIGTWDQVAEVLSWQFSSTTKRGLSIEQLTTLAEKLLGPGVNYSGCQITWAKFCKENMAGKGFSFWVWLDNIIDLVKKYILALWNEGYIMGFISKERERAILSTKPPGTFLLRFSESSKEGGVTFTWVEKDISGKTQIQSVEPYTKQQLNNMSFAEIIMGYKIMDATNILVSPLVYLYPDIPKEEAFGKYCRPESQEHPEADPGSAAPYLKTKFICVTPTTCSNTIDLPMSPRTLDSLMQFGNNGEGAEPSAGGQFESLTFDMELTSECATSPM

Structure (SMILES)	outcome
CC(C)=CC(=O)O	inactive
CCCCCCCCOC(C)=O	inactive
CC(C)(C)c1ccc(S)cc1	inactive
Nc1ccc(O)c(N)c1	inactive
O=Cc1ccccc1O	inactive
CN(C)C	inactive
S=c1[nH][nH]c(=S)s1	inactive
CCCCCCCCCCOC(=O)c1ccccc1C(=O)OCCCCCCCC	inactive
C1CCCNCC1	inactive
CCCO[Si](OCCC)(OCCC)OCCC	inactive
CC/C(=C(\c1ccccc1)c1ccc(OCCN(C)C)cc1)c1ccccc1	inactive
O=C(O)c1ccco1	inactive
OCCCO	inactive
NC(=O)NC(N)=O	inactive
CC(C)(CO)CO	inactive
COc1ccc2[nH]cc(CCNC(C)=O)c2c1	inactive
CCCCCCCCCCCCOCCOS(=O)(=O)O	inactive
N#CCCNCCC#N	inactive
[Na+]	inactive
c1coc(CNc2ncnc3nc[nH]c23)c1	inactive

Structure (SMILES)	outcome
C=C(C)C(=O)OCCC[Si](OC)(OC)OC	inactive
CC1=CCC(C(C)(C)O)CC1 (stereo not given)	inactive
CCCOC(=O)CC	inactive
COC(=O)c1cccc(C(=O)OC)c1	inactive
CC(=O)OC(C)(C)C1CC=C(C)CC1 (stereo not given)	inactive
CC1=CC(O)CC(C)(C)C1 (stereo not given)	inactive
CCCCCC#CC(=O)OC	inactive
O=[N+]([O-])c1cc(N(CCO)CCO)ccc1NCCO	inactive
O=C1OC2(c3ccc(O)cc3Oc3cc(O)ccc32)c2ccccc21	inactive
CCCCCCC(O)CCOC(C)=O (stereo not given)	inactive
CC1=CC(C)C(C=O)C(C)C1 (stereo not given) (tested in a mixture with another compound)	inactive
CCC(=O)OC(C)(C)C1CC=C(C)CC1 (stereo not given)	inactive
Nc1ccc(N)c([N+](=O)[O-])c1	inactive
CCCCOCCOCCO	inactive
O=C(C=Cc1ccccc1)OCCCc1ccccc1	inactive
[Cl][Dy]([Cl])[Cl]	inactive
CCCCCCCCCCCCCC(=O)OCC	inactive
CCC(C)C1CCCCC1=O (stereo not given)	inactive
C=COCC1CCC(COC=C)CC1 (stereo not given)	inactive
C=CC(=O)OCCCCCC	inactive
